In PubChem BioAssay AID932 (The Scripps Research Institute Molecular Screening Center, 2007):
In all, about 200,000 compounds went through this assay and about 5,100 (2.5%) were called active. The entries come from a sample that favours actives as a whole. A number with no mark means an inactive call.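 How the source made its calls: active means activation above the screen-wide mean activation plus 3 SD (cut at about 130% in these data); inactive means the rest.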

experiment: STAT1 signaling activators, primary screen, cell-based, HTS, luciferase reporter (AID 932); settings: NIH 3T3 STAT1-luciferase reporter, IFN-gamma, luminescence; at 5.5 µM; active compounds read high; 100% = IFN-gamma alone, no compound;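 further: raw ratio to IFN-gamma control signal so 100% means no change and 0% no light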

Row | SMILES | activation (% of control)
1 | Cc1ccccc1N1C(=O)NC(=O)/C(=C\c2cc(C)n(C)c2C)C1=O | 92.7%
2 | CN1CCN(C(=O)COc2ccc(C(C)(C)C)cc2Br)CC1 | 97%
3 | CC(C)(C)c1ccc(OC(=O)N2CCCCC2)cc1 | 146% (active)
4 | O=C(Nc1cccc(OC(=O)N2CCCCC2)c1)N1CCOCC1 | 101%
5 | CCOC(=O)C1CN(C)CCC1=O (stereo not given) | 96.3%
